High-throughput results (PubChem BioAssay)
In the library only some 1.4% were active in any assay of this set; here they are far more common.
AmpC detergent – inhibitors of E. coli AmpC beta-lactamase with detergent; P00811; AmpC hydrolysis of nitrocefin, absorbance 480 nm, 0.01% Triton; Potency, µM (doses to about 114 µM), for the others: at the top dose activity change, negative = inhibition, actives largely listed as inhibitors; 370,000 tested, 0.041% active;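 also: 0% = no-compound wells and -100% = no-enzyme wells; nearly all actives have a fitted effect of over 25% in size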
Target sequence (P00811 whole entry, looked up): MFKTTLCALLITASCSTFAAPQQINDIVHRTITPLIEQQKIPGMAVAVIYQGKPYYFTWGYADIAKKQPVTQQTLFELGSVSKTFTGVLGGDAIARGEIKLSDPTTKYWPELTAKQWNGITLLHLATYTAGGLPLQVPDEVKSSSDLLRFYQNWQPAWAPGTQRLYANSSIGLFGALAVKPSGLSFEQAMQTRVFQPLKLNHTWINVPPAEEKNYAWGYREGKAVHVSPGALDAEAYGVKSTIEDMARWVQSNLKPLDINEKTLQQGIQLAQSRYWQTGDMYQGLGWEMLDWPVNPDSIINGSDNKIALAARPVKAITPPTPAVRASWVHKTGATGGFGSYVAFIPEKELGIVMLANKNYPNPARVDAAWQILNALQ
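20 mM phosphate pH 7.0 + 0.01% (detergent screen) or 0.0001% Triton X-100; 5.3 nM AmpC reagent; cpd preinc 15 min RT; nitrocefin (800 uM stock) to start; A480 q20 s × 4 min; Activity was normalised to no-enzyme and no-compound control wells.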
TbPYK inhibitor – blocks Trypanosoma brucei pyruvate kinase | Q57TT1 | TbPYK enzyme, Kinase-Glo Plus ATP luminescence, 45 min | Potency, µM (titrated, usually from 76.8 µM), inactives show at the top dose activity, negative = inhibition, usual class: inhibitors | 410,000 tested, 0.12% active | AID 624173; also: nearly all actives have a fitted effect of over 50% in size
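In this concentration-response screen, enzyme-free wells defined baseline while DMSO plates tracked drift. Each reaction combined TbPYK, substrate, compound and 130 uM ADP for 45 min at room temperature. Kinase-Glo Plus luminescence gave the signal.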
FBPA Giardia inh – Giardia lamblia aldolase inhibition | 290,000 tested, 0.71% active | Potency, µM (titrated, usually from 59.6 µM), for the others: at the top dose activity, negative = inhibition, usual class: inhibitors | AID 2451 | A8B2U2 | purified Giardia FBPA; also: nearly all actives have a fitted effect of over 55% in size
Target sequence (A8B2U2 whole entry, looked up): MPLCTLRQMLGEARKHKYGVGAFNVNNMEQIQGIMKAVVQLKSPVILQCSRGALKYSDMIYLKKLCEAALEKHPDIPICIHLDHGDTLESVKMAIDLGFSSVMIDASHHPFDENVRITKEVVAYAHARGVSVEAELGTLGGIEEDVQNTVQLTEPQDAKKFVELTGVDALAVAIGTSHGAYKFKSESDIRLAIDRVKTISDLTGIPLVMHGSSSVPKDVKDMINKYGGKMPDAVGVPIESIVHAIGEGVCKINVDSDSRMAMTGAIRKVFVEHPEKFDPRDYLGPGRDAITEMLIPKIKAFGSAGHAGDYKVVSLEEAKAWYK
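Giardia FBPA (40 nM reagent) was preincubated 10 min at RT with compound (up to 57.5 uM final), then substrate plus GAPDH/TPI/NAD/arsenate coupling system with diaphorase/resazurin was added; resorufin fluorescence (525/598 nm) was read after 20 min.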
LmPK inh – blocks Leishmania mexicana pyruvate kinase activity; 290,000 tested, 0.37% active; Potency, µM (titrated, usually from 57.5 µM), for inactives: top-dose activity change, negative = inhibition, hits mostly inhibitors; purified LmPK, Kinase-Glo ATP luminescence, 1 h
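Purified LmPK (0.1 nM) with 0.5 mM PEP and 0.1 mM ADP in imidazole buffer pH 7.2 with MgCl2/KCl, 1 h at room temperature. ATP formed was read by luciferase luminescence and normalized to no-enzyme and uninhibited controls.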
RE007 growth inh – less growth of the S. pombe RE007 Vpr strain | S. pombe RE007 Vpr strain, BacTiter-Glo ATP luminescence, 24 h | Potency, µM (top dose mostly 92.2 µM), inactives show top-dose activity change, negative = less growth, most hits filed as inhibitors | 360,000 tested, 0.21% active | AID 651644; active = well fitted falling curve with a large enough effect; inconclusive = small, poorly fitted or top-dose-only effect; inactive = no such curve, though single readings can be large or run the other way; also: nearly all actives have a fitted effect of over 50% in size
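Fission yeast strain RE007, carrying one chromosomally integrated HIV-1 vpr copy, was seeded at OD 0.01 in PMG+AL medium with 23 nL pinned compound. After 24 h at 30 °C and 99% humidity, viability was read by BacTiter-Glo luminescence.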
AmpC inh no detg – inhibitors of E. coli AmpC beta-lactamase without detergent; P00811; AmpC nitrocefin hydrolysis, absorbance 480 nm, 0.0001% Triton; Potency, µM (top dose mostly 57.1 µM), for inactives: at the top dose activity change, negative = inhibition, usual class: inhibitors; 330,000 tested, 0.52% active; AID 485341;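 also: plate controls were no compound for no effect and no enzyme for full effect; nearly all actives have a fitted effect of over 20% in size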
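20 mM phosphate pH 7.0 + 0.01% (detergent screen) or 0.0001% Triton X-100; 5.3 nM AmpC reagent; cpd preinc 15 min RT; nitrocefin (800 uM stock) to start; A480 q20 s × 4 min; Activity was normalised to no-enzyme and no-compound control wells.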
* = called active by the depositor; ! = repeats disagree; [ ] = another dose, or the depositor's remark. Unless noted, calls follow the shape of the dose curve; as a rule, active = well fitted curve in the direction sought with a large enough effect; inconclusive = small, poorly fitted or top-dose-only effect, or another doubt; inactive = no such curve, though single readings can be large; an effect the other way counts as inactive or inconclusive. Unless noted, % is scaled to controls: 0 for no effect and ±100 for the full control effect; potency is read from the fitted curve at half-maximal effect.

What do the screens show for `CC1=C(c2ccc(C)c(C)c2)S(=O)(=O)N=C1N1CCC(C(=O)N2CCC(C)CC2)CC1`?
AmpC detergent: 6%; TbPYK inhibitor: 5%

What do the screens show for `CC1(C)CC(=O)c2c(oc3cc(O)c(O)cc23)C1`?
AmpC detergent: -7%; TbPYK inhibitor: -23%; FBPA Giardia inh: 3.2µM*; LmPK inh: -15%; RE007 growth inh: -4%; AmpC inh no detg: -32%

How did CCC(C)(C)NC(=O)C1CCN(S(=O)(=O)c2c(C)noc2/C=C/c2ccc(C)cc2)CC1 do in these assays?
AmpC detergent: 20%; TbPYK inhibitor: -3%

How did O=C(Nc1nc(-c2ccc(Cl)cc2)cs1)C1CCCO1 (stereo not drawn) do in these assays?
AmpC detergent: -12%; TbPYK inhibitor: 3%; FBPA Giardia inh: -15%; LmPK inh: -1%; RE007 growth inh: 22µM*; AmpC inh no detg: 2%

Results for O=C(CSc1nnc(C2COc3ccccc3O2)o1)N1CCCCC1 (stereo not drawn) ?
AmpC detergent: -14%; TbPYK inhibitor: -5%; FBPA Giardia inh: 0%; LmPK inh: 12%; RE007 growth inh: 11%; AmpC inh no detg: 0%

What do the screens show for `Oc1ccc(NC(=S)N=Nc2c(O)[nH]c3ccc(Br)cc23)cc1`?
AmpC detergent: 2%; TbPYK inhibitor: 1%; FBPA Giardia inh: 7%; LmPK inh: 9%; RE007 growth inh: -6%; AmpC inh no detg: 18µM*

Results for CCOc1ccc(C2CC(c3ccccc3C)n3nc(N)nc3N2)cc1 (stereo not drawn) ?
AmpC detergent: -4%; TbPYK inhibitor: -27%; FBPA Giardia inh: -3%; LmPK inh: 7%; RE007 growth inh: -7%; AmpC inh no detg: 32µM*

How did O=S(=O)(c1ccc2nc(Nc3ccc(Br)cc3F)ccc2c1)N1CCCCC1 do in these assays?
AmpC detergent: 3%; TbPYK inhibitor: -1%

Results for CC(C)(C)C(=O)NCC(c1ccc2c(c1)OCO2)N1CCOCC1 (stereo not drawn) ?
AmpC detergent: 1%; TbPYK inhibitor: 1%

Results for CC1(O)CCC2C3CCC4=CC(=O)CCC4(C)C3(F)C(O)CC21C (stereo not drawn) ?
TbPYK inhibitor: -3%

Results for COc1cccc(CNC(=O)CN2C(=O)CCCc3ccccc32)c1OC ?
AmpC detergent: 0%; TbPYK inhibitor: 0%

What do the screens show for `Cc1ccc(C(=O)OC2OC(=O)C(Cl)=C2N2CCOCC2)cc1` (stereo not drawn)?
AmpC detergent: 11µM*; TbPYK inhibitor: -8%; FBPA Giardia inh: 4%; LmPK inh: 1%; RE007 growth inh: 10%; AmpC inh no detg: -49%

What do the screens show for `CCOC(=O)COc1cc(-n2c(=S)[nH]c3ccccc3c2=O)c(Cl)cc1Cl`?
AmpC detergent: inconclusive; TbPYK inhibitor: 6%; FBPA Giardia inh: -11%; LmPK inh: 16%; RE007 growth inh: -19%; AmpC inh no detg: 18µM*

What do the screens show for `Cc1ccc(-n2nc3c(N4CCCC(C(=O)NCc5ccccc5C)C4)nnc(C)c3c2C)cc1` (stereo not drawn)?
AmpC detergent: 12%; TbPYK inhibitor: 3%

Results for COc1ccc(-c2cc3ncc(-c4ccccc4)c(N)n3n2)cc1 ?
AmpC detergent: -10%; TbPYK inhibitor: -6%; FBPA Giardia inh: -8%; LmPK inh: 16µM*; RE007 growth inh: -26%; AmpC inh no detg: -21%[2.29 µM]

How did CSc1cccc(NC(=S)N2CCC(N(C)C3CCCCC3C)CC2)c1 (stereo not drawn) do in these assays?
AmpC detergent: 4%; TbPYK inhibitor: -4%; FBPA Giardia inh: 6%; LmPK inh: 2%; RE007 growth inh: -6%; AmpC inh no detg: -19%

How did CN=c1nc(-c2ccccc2)n(-c2ccccc2)s1 do in these assays?
AmpC detergent: -6%; TbPYK inhibitor: 7.9µM*; FBPA Giardia inh: -2%; RE007 growth inh: -2%; AmpC inh no detg: -25%

How did Cc1occc1C(=O)Nc1cc(C(C)(C)C)on1 do in these assays?
AmpC detergent: -7%; TbPYK inhibitor: inconclusive; FBPA Giardia inh: 1%; LmPK inh: 13µM*; RE007 growth inh: -26%; AmpC inh no detg: -19%

What do the screens show for `COc1ccc(-n2c(Cc3cccn3C)nnc2SCC(=O)Nc2ccc(Cl)cc2)cc1`?
AmpC detergent: 6%; TbPYK inhibitor: -1%; FBPA Giardia inh: -1%; LmPK inh: 9%; RE007 growth inh: -12%; AmpC inh no detg: 1µM*

What do the screens show for `N#CC1=C(N)OC2=C(CC/C2=C\c2ccccc2)C1c1ccccc1` (stereo not drawn)?
AmpC detergent: 5%; TbPYK inhibitor: -1%; FBPA Giardia inh: 14%; LmPK inh: 2%; RE007 growth inh: -24%; AmpC inh no detg: 11µM*

Results for C=CCOc1c(Br)cc(CNc2ccc(NC(=O)C(C)C)c(OC)c2)cc1OCC ?
AmpC detergent: -7%; TbPYK inhibitor: 3%; FBPA Giardia inh: 8.9µM*; LmPK inh: 3%; RE007 growth inh: 3%; AmpC inh no detg: 76%

How did N#C/C(N=Nc1ccccc1O)=N\Nc1ccccc1O do in these assays?
AmpC detergent: -13%; TbPYK inhibitor: inconclusive; RE007 growth inh: 11µM*; AmpC inh no detg: -42%

What do the screens show for `CC(C)(C)OC(=O)N1CCC(c2c(C(=O)N3CCCCC3)cnn2-c2ccccc2Cl)CC1`?
AmpC detergent: -5%; TbPYK inhibitor: -4%

What do the screens show for `CCCCCn1c(=O)[nH]c2cc(C(=O)N3CCN(c4cccc(C)c4)C(C)C3)ccc2c1=O` (stereo not drawn)?
AmpC detergent: -4%; TbPYK inhibitor: 3%

Results for COc1ccc(/C=N/OCC(=O)N=Nc2c(O)[nH]c3ccc(Br)cc23)cc1 ?
AmpC detergent: inconclusive; TbPYK inhibitor: 2%; FBPA Giardia inh: -2%; LmPK inh: -1%; RE007 growth inh: 0%; AmpC inh no detg: 1µM*

What do the screens show for `O=C(Nc1cccc(C(=O)Nc2cccc(Br)c2)c1)c1ccccc1`?
AmpC detergent: inconclusive; TbPYK inhibitor: 1%; FBPA Giardia inh: -1%; LmPK inh: -7%; RE007 growth inh: -4%; AmpC inh no detg: 14µM*

What do the screens show for `CCCCCCCCCCCCCC[n+]1ccc(C)cc1`?
TbPYK inhibitor: 5%
